# Screening results as filed in PubChem BioAssay.
# Pf growth 48h = P. falciparum growth inhibition at 48 hours (one generation); P. falciparum luciferase growth in erythrocytes, 48 h; Potency, µM (top dose mostly 28.7 µM), for inactives: at the top dose activity change, negative = inhibition, actives largely listed as inhibitors; 310,000 tested, 5.9% active; active means well fitted inhibition curve with a large enough effect; inconclusive means small, poorly fitted or top-dose-only effect, or another doubt; inactive means no such curve, though single readings can be large or run the other way; further: on the % scale 0 is the no-effect control and ±100 the full control effect
#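 Parasite viability was followed by luminescence of a genomically integrated firefly luciferase. Cultures held 0.1% parasitemia at 2% hematocrit (final), incubated under 5% CO2 at 37 C.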
# RE007 growth inh = less growth of the S. pombe RE007 Vpr strain | S. pombe RE007 Vpr strain, BacTiter-Glo ATP luminescence, 24 h | Potency, µM (highest dose often 92.2 µM), for inactives: at the highest dose activity change, negative = less growth, usual class: inhibitors | 360,000 tested, 0.21% active | AID 651644; active means well fitted falling curve with a large enough effect; inconclusive means small, poorly fitted or top-dose-only effect; inactive means no such curve, though single readings can be large or run the other way; further: on the % scale 0 is the no-effect control and ±100 the full control effect; nearly all actives have a fitted effect of over 50% in size
#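 Fission yeast RE007 carrying one integrated HIV-1 vpr copy, seeded at OD 0.01 in PMG+AL medium with 23 nL pinned compound. Grown 24 h at 30 degrees; viability read by BacTiter-Glo luminescence after 5 min.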
# NS1 inh = influenza NS1 inhibition; Potency, µM (top dose mostly 46.1 µM), for the others: top-dose activity, positive = more growth; 270,000 tested, 0.4% active; AID 2326; further: actives are rising curves; nearly all actives have a fitted effect of over 50% in size
#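 Read-out: OD600 growth recovery of NS1-expressing budding yeast. Cells grown overnight at 30C in -URA glucose medium, washed, resuspended and diluted 1:100 in 2% galactose assay medium, pH 6.0. Same strain lacking NS1 served as positive control.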
# SARS PLpro yeast = blocks SARS-CoV papain-like protease in a yeast assay; S. cerevisiae expressing SARS-CoV PLpro, growth rescue; Potency, µM (titrated, usually from 32.9 µM), for the others: top-dose activity, positive = growth rescue, hits mostly activators; 330,000 tested, 0.19% active; further: 0% is about no effect; nearly all actives have a fitted effect of over 55% in size
# Pf growth 96h = inhibits malaria parasite growth, 96 h | P. falciparum luciferase reporter growth, 96 h | Potency, µM (top dose mostly 28.7 µM), inactives show top-dose activity change, negative = inhibition, usual class: inhibitors | 320,000 tested, 6.9% active | AID 504834; active means well fitted inhibition curve with a large enough effect; inconclusive means small, poorly fitted or top-dose-only effect, or another doubt; inactive means no such curve, though single readings can be large or run the other way; further: on the % scale 0 is the no-effect control and ±100 the full control effect
#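 Erythrocytes infected with luciferase-expressing P. falciparum were dispensed at 2% hematocrit and 0.05% parasitemia (final), then incubated with compounds 96 hours at 37 C in 5% CO2. Luminescence after detection reagent addition reported growth.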
# Active calls of the source: *; u = inconclusive; x = not tested or not shown; [ ] = remark or other dose. A selection: hits, their analogues and other compounds. The true share with any hit is near 9.5%. Unless noted, the call rests on the fitted dose curve. Potency means the concentration at half of the fitted maximal effect.
SMILES,Pf growth 48h,RE007 growth inh,NS1 inh,SARS PLpro yeast,Pf growth 96h
COc1ccc(OC)c(NC(=O)[C@@H]2CCCN2C(=O)c2cccs2)c1,32%,-9%,22%,1%,-12%
Cc1cccc(C)c1NS(=O)(=O)c1c(C(=O)N2CCCCC2)c(C)n(C)c1C,-5%,2%,5%,20%,25%
CCOC(=O)c1sc(NC(=O)C2CC2)cc1C,u,3%,-126%,-20%,u
CCCc1n[nH]c2c1/C(=N/O)CC(c1ccccc1)C2 (stereo not drawn),u,-5%,-7%,0%,u
COc1ccc(C(=O)C2CCCN(Cc3cccc(C)n3)C2)c(OC)c1 (stereo not drawn),1.5µM*,-14%,3%,0%,1µM*
CCC(/C=C1\Sc2ccc(OC)cc2N1CC)=C\c1sc2ccc(OC)cc2[n+]1CCCS(=O)(=O)[O-],u,0%,x,-5%,u
O=C(Nc1ccc(Cl)cc1)N1CC1,x,-5%,x,x,x
CN(C)CCCN(C(=O)c1ccco1)c1nc2ccc(Cl)cc2s1,0%,-6%,-2%,-1%,-16%
COc1ccc(-c2cc(C(F)(F)F)n3nc(C(=O)N(C)Cc4ccccc4)cc3n2)cc1OC,6.6µM*,-9%,6%,1%,-35%[5.75 µM]
CC(Cc1ccccc1Sc1ccc(O)cc1)N(C)C (stereo not drawn),13µM*,-21%,2%,0%,x
Cc1nnsc1S(=O)c1ccc(Cl)cc1 (stereo not drawn),x,-2%,4%,2%,1.7µM*
N#Cc1nc(-c2ccc(F)cc2)oc1N1CCCCC1,0%[0.00184 µM],-9%,-2%,-4%,-7%
COc1ccc(-n2nnnc2SCC(=O)NCCc2ccc(OC)c(OC)c2)cc1,-13%,0%,-7%,-3%,5.2µM*
CCOC(=O)N1CCN(C(=O)CSc2nnc(CNC(=O)c3c(F)cccc3Cl)o2)CC1,14%,-11%,7%,-5%,12µM*
COc1ccc(N(CC(=O)N2CCN(c3ccc(Cl)cc3)CC2)S(=O)(=O)c2c(C)noc2C)cc1,u,1%,18%,2%,u
O=[N+]([O-])c1ccc(O)c(CNCc2ccccc2)c1,x,-22%,x,x,x
CS(=O)(=O)c1ccccc1-c1nnc(NC(=O)c2cccc(N3C(=O)CCC3=O)c2)o1,-13%,2%,x,-1%,21%
O=C(CC1SC(=Nc2ccc(O)cc2)NC1=O)Nc1ccccc1 (stereo not drawn),42%,-1%,3%,1%,-9%
O=C(c1ccc2nsnc2c1)N1CCN(c2ccc([N+](=O)[O-])cc2)CC1,-22%,-5%,-9%,-11%,u
COc1cccc(OC)c1C(=O)Nc1cccc(-n2cnnn2)c1,19%,-14%,7%,3%,5%
COc1cccc(C(Nc2ccccn2)c2c(NC(=O)c3ccco3)sc(C)c2C)c1 (stereo not drawn),8.3µM*,-5%,-26%,0%,u
CCOC(=O)CC1(C)NC(C(=O)O)C(C)(C)S1 (stereo not drawn),x,1%,x,x,x
C[N+](C)(C)CCN1C(=O)c2ccccc2C1=O,x,-7%,x,x,x
COc1ccc(C(=O)N2CCCCCC2)cc1OC1CCN(C(C)=O)CC1,37%,20%,0%,-1%,10µM*
O=C(Cc1ccc(NC(=O)C2CCCN(C(=O)C3CC3)C2)cc1)Nc1ccc(C(=O)N2CCOCC2)cc1 (stereo not drawn),x,14%,x,x,x
SMILES,Pf growth 48h,RE007 growth inh,NS1 inh,SARS PLpro yeast,Pf growth 96h
CCc1nc2ccccc2c(C(=O)OCC(=O)Nc2ccc(S(=O)(=O)N3CCOCC3)cc2)c1C,9.3µM*,3%,-4%,-3%,21%
CCOC(=O)CSc1nc2sc3c(c2c(=O)n1C1CCCCC1)CCN(C)C3,1.5µM*,-6%,25%,-23%,u
CC(=O)N[C@H](CC(C)C)C(=O)O,-12%,x,x,x,-15%
COC(=O)C1=C(c2ccc(C(C)=O)cc2)C[C@@H]2CC[C@H]1N2C(=O)NCCOc1ccccc1Cl,u,-18%,x,9%,u
Clc1ccccc1-c1nn2c(-c3ccncc3)nnc2s1,10µM*,-2%,-44%,1%,u
Cc1ccc(S(=O)(=O)N(CC(=O)Nc2ccc(Cl)cc2)C(=O)N2CCN(C)CC2)cc1,10%,-17%,x,-2%,3%
COC(=O)c1sc(C(C)(C)C)cc1CS(=O)(=O)c1ccccn1,u,-19%,-3%,1%,13µM*
O=C(CCNC(=O)c1ccc([N+](=O)[O-])cc1)NC1CCCCCC1,-14%,-26%,x,-3%,-5%
COc1cc(C(=O)N2CCCCCCC2)ccc1OC1CCN(C(C)=O)CC1,u,-5%,8%,0%,u
O=C(Nc1ccc(Cl)cc1)N1CCN(c2ccccc2)CC1,u,3%,-15%,-25%,12µM*
COc1ccc(NC(=O)CC2C(=O)N(c3cccc(OC)c3)C(=O)N2Cc2ccco2)cc1 (stereo not drawn),-4%,5%,-3%,-1%,9.3µM*
COc1ccccc1NC(=O)N(C)C[C@@H]1OCc2cnnn2CCCC(=O)N([C@H](C)CO)C[C@H]1C,x,6%,x,x,x
O=C(CNc1ccc2ccccc2c1)N/N=C/c1ccc(OC(=O)/C=C/c2ccco2)cc1,8.3µM*,-14%,7%,4%,31%
COC(=O)c1ccc(Cn2nc(C)c([N+](=O)[O-])c2C)o1,-22%,0%,-3%,-1%,13µM*
CCOCCCn1c(=NC(=O)c2cccs2)c(C#N)cc2c(=O)n3cccc(C)c3nc21,1.9µM*,5%,1%,0%,-7%
CCCn1c(SCC(=O)Nc2cccc(S(=O)(=O)NC3=NCCCCC3)c2)nc2ccccc2c1=O,8.3µM*,-8%,x,5%,6.6µM*
COCC(C)n1c(SCC(=O)N2CCCCC2)nc2ccccc2c1=O (stereo not drawn),-24%,6%,-2%,2%,0%
COc1ccc(-c2cc(-c3ccccc3)[n+](C)c(-c3ccccc3)c2)cc1,u,4%,x,-2%,u
CC(=O)N1CC(=O)N=C1SCC(=O)Nc1nc(-c2ccccc2)c(-c2ccccc2)s1,15µM*,1%,2%,u,u
Cn1cnc2cc(NCc3cccs3)ccc21,52%,-28%,x,-3%,10µM*
CC1CCC(C(C)C)C(OC(=O)CSc2n[nH]c(=O)[nH]c2=O)C1 (stereo not drawn),-10%,-1%,-7%,-2%,13µM*
C#CC[N+](C)(C)CC#Cc1ccc(C)cc1,1.9µM*,-12%,x,-3%,u
Oc1ccccc1CN1CCCC(N2CCc3ccccc3C2)C1 (stereo not drawn),9.3µM*,-19%,5%,6%,5.2µM*
COc1cc(C#Cc2c(-c3cncn3C)n(C)c3ccc(-c4ccc(OC)nc4)cc23)cc(OC)c1,u,-8%,x,1%,0.093µM*
COC(=O)C1CCN(C(=O)CSc2nnc(-c3ccccc3)o2)CC1,u,-21%,x,-3%,u
O=C1Nc2ccccc2C1(O)c1ccccc1 (stereo not drawn),-1%,45%,x,-10%,0.1µM*
